Like-named read-outs stand apart in the source and are kept apart here.
Columns and labels:
Parameters in all cases: species or system human, MV4-11 + K-562 + COLO205 + SK-N-BE2 + OVCAR-8
MAPK10 = conditions: read-out: apparent Kd; compound concentrations: 100 nM and 1000 nM (sheet 'Samples'), CATDS: 3.9230525665234099E-2; n = 1
MAPK11 = conditions: read-out: apparent Kd; compound concentrations: 100 nM and 1000 nM (sheet 'Samples'), CATDS: 3.6090086264463E-2; n = 1
SYK = conditions: read-out: apparent Kd, compound concentrations: 100 nM and 1000 nM (sheet 'Samples'), n = 1
BMPR1A = conditions: read-out: apparent Kd, n = 1
EPHB3 = conditions: read-out: apparent Kd, n = 1
LIMK1 = conditions: read-out: apparent Kd, n = 1
SIK3 = conditions: read-out: apparent Kd, n = 1
AURKA = conditions: read-out: apparent Kd, compound concentrations: 100 nM and 1000 nM (sheet 'Samples'), n = 1
CDK7 = conditions: read-out: apparent Kd; compound concentrations: 100 nM and 1000 nM (sheet 'Samples'), CATDS: 1.6224786894182001E-2; n = 1
ERCC2 = conditions: read-out: apparent Kd; compound concentrations: 100 nM and 1000 nM (sheet 'Samples'), CATDS: 1.6840556785817699E-2; n = 1
NUAK1 = conditions: read-out: apparent Kd, compound concentrations: 100 nM and 1000 nM (sheet 'Samples'), n = 1
PIK3CD = conditions: read-out: apparent Kd, compound concentrations: 100 nM and 1000 nM (sheet 'Samples'), n = 1
PIK3CG = conditions: read-out: apparent Kd, compound concentrations: 100 nM and 1000 nM (sheet 'Samples'), n = 1
PRKAG1 = conditions: read-out: apparent Kd; compound concentrations: 100 nM and 1000 nM (sheet 'Samples'), CATDS: 1.89897373320012E-2; n = 1
STK10 = conditions: read-out: apparent Kd; compound concentrations: 100 nM and 1000 nM (sheet 'Samples'), CATDS: 1.3341325559896399E-2; n = 1
PIM2 = conditions: read-out: apparent Kd, n = 1
MAP2K2 = conditions: read-out: apparent Kd; compound concentrations:100 nM and 1000 nM (sheet 'Samples'); n = 1
ERBB3 = conditions: read-out: apparent Kd, compound concentrations: 100 nM and 1000 nM (sheet 'Samples'), n = 1
CDK4 = conditions: read-out: apparent Kd; compound concentrations: 100 nM and 1000 nM (sheet 'Samples'), CATDS: 1.3251728133645901E-2; n = 1
[1] = compound concentrations:100 nM and 1000 nM (sheet 'Samples')

Q: Which results are given for `COc1ccc(Nc2nccc(N3CCC(NC(=O)Nc4ccc5c(c4)OCO5)C3)n2)cc1` (stereo not shown) [GSK1379745A]?
A: potency estimated from few doses (MAPK10): 1570 nM; potency estimated from few doses (MAPK11): 1900 nM; potency estimated from few doses (SYK; CATDS: 3.71249657659821E-2): 1780 nM

Q: `CCN(CC)CCOc1ccc(Nc2ncc3cc(-c4c(Cl)cccc4Cl)c(=O)n(C)c3n2)cc1` [SB-601273] was tested. Which potency estimated from few doses (BMPR1A; [1]) did it give?
A: 538 nM

Q: What about the potency estimated from few doses (EPHB3; [1]) of the same compound?
A: 1220 nM

Q: What about the potency estimated from few doses (LIMK1; [1]) of the same compound?
A: 1110 nM

Q: And the potency estimated from few doses (SIK3; [1])?
A: 201 nM

Q: With `CN1C(=O)c2ccccc2N(C)c2nc(Nc3cnn(C4CCNCC4)c3)ncc21` [XMD-17-51] as the compound, how does the potency estimated from few doses (AURKA; CATDS: 0.190670193315162) read?
A: 5.82 nM

Q: And the potency estimated from few doses (CDK7)?
A: 901 nM

Q: And the potency estimated from few doses (ERCC2)?
A: 788 nM

Q: What about the potency estimated from few doses (NUAK1; CATDS: 0.118275245978952) of the same compound?
A: 11.6 nM

Q: What about the potency estimated from few doses (PIK3CD; CATDS: 3.4664155585902003E-2) of the same compound?
A: 111 nM

Q: And the potency estimated from few doses (PIK3CG; CATDS: 5.0205811396743898E-2)?
A: 50.7 nM

Q: What about the potency estimated from few doses (PRKAG1) of the same compound?
A: 530 nM

Q: And the potency estimated from few doses (SIK3; compound concentrations: 100 nM and 1000 nM (sheet 'Samples'), CATDS: 1.5899502438213298E-2)?
A: 973 nM

Q: What about the potency estimated from few doses (STK10) of the same compound?
A: 2180 nM

Q: How did the potency estimated from few doses (EPHB3; compound concentrations: 100 nM and 1000 nM (sheet 'Samples'), CATDS: 2.4596610963575599E-2) turn out when `Cc1ccc(O)cc1Nc1ccnc2cc(-c3ccccn3)ccc12.Cl` [GW440139A] was run?
A: 2120 nM

Q: How did the potency estimated from few doses (BMPR1A; compound concentrations: 100 nM and 1000 nM (sheet 'Samples'), CATDS: 2.7920432625818298E-2) turn out when `Cl.Oc1cccc(Nc2ccnc3cc(-c4ccncc4)ccc23)c1` [GW494601A] was run?
A: 313 nM

Q: What about the potency estimated from few doses (SIK3; compound concentrations: 100 nM and 1000 nM (sheet 'Samples'), CATDS: 2.0843232752511001E-2) of the same compound?
A: 1150 nM

Q: Which results are given for `Cc1ccc(O)cc1Nc1ccnc2cc(-c3ccc(CN4CCCCC4)o3)ccc12` [GW557777X]?
A: potency estimated from few doses (BMPR1A; compound concentrations: 100 nM and 1000 nM (sheet 'Samples'), CATDS: 1.65124596245807E-2): 269 nM; potency estimated from few doses (EPHB3; compound concentrations: 100 nM and 1000 nM (sheet 'Samples'), CATDS: 2.1562283576004201E-2): 78.2 nM; potency estimated from few doses (PIK3CD; CATDS: 1.8513434924081099E-2): 151 nM; potency estimated from few doses (SIK3; compound concentrations: 100 nM and 1000 nM (sheet 'Samples'), CATDS: 1.3583905279374199E-2): 975 nM; potency estimated from few doses (SYK; CATDS: 1.2716705388879999E-2): 1860 nM

Q: For `Nc1nc(-c2ccc3c(N)n[nH]c3c2)cc(N2CCCCC2)n1` [GSK2228768A], which potency estimated from few doses (PIM2; [1]) is on record?
A: 1410 nM

Q: Which potency estimated from few doses (MAP2K2) does the source give for `CS(=O)(=O)Cc1ccc(Nc2nccc(-c3c(-c4cccc(NC(=O)C5CCCCC5)c4)nn4ncccc34)n2)cc1` [GSK350559A] here?
A: 1550 nM

Q: What about the potency estimated from few doses (PIM2; [1]) of the same compound?
A: 2040 nM

Q: For `NC1=NC(=O)/C(=C/c2ccc3ncccc3c2)S1` [RO4569139-000], which potency estimated from few doses (PIK3CG; CATDS: 0.108121816897262) is on record?
A: 432 nM

Q: Which results are given for `CS(=O)(=O)CCNCc1ccc(-c2ccc3ncnc(Nc4ccc(OCc5cccc(F)c5)c(C(F)(F)F)c4)c3c2)o1` [GW576484X]?
A: potency estimated from few doses (EPHB3; compound concentrations: 100 nM and 1000 nM (sheet 'Samples'), CATDS: 4.6783581960199903E-2): 2310 nM; potency estimated from few doses (ERBB3; CATDS: 5.8570940838060803E-2): 1400 nM; potency estimated from few doses (PIM2; compound concentrations: 100 nM and 1000 nM (sheet 'Samples'), CATDS: 6.5177951129736497E-2): 1150 nM

Q: With `Cl.Cl.Cl.c1ccc(Oc2ccc(Nc3ccnc4cc(-c5ccc(CN6CCNCC6)o5)ccc34)cc2)nc1.c1ccc(Oc2ccc(Nc3ccnc4cc(-c5ccc(CN6CCNCC6)o5)ccc34)cc2)nc1` [GW567142A] as the compound, how does the potency estimated from few doses (SYK; CATDS: 1.6781429181419099E-2) read?
A: 2160 nM

Q: For `NC(=O)c1cccc(Nc2nccc(Nc3cccc4[nH]ncc34)n2)c1` [GW782612X], which potency estimated from few doses (AURKA; CATDS: 4.2767473291312301E-2) is on record?
A: 808 nM

Q: And the potency estimated from few doses (BMPR1A; compound concentrations: 100 nM and 1000 nM (sheet 'Samples'), CATDS: 3.8772747112030999E-2)?
A: 1090 nM

Q: And the potency estimated from few doses (NUAK1; CATDS: 5.2412926017760202E-2)?
A: 475 nM

Q: With `CC(C)c1nc(-c2cccc(NS(=O)(=O)c3ccccc3)c2)c(-c2ccnc(Nc3ccc4c(c3)CN(C)CC4)n2)s1` [GSK1649598A] as the compound, how does the potency estimated from few doses (CDK4) read?
A: 1400 nM

Q: And the potency estimated from few doses (ERBB3; CATDS: 1.39186209544408E-2)?
A: 1140 nM

Q: What about the potency estimated from few doses (LIMK1; compound concentrations: 100 nM and 1000 nM (sheet 'Samples'), CATDS: 7.0535341813333999E-2) of the same compound?
A: 38.5 nM

Q: How did the potency estimated from few doses (PIK3CG; CATDS: 5.9148900132827802E-2) turn out when `O=C1N=C(NCCc2cccc(Cl)c2)S/C1=C\c1ccc2ncccc2c1` [RO4509201-000] was run?
A: 1370 nM

Q: What about the potency estimated from few doses (PIM2; compound concentrations: 100 nM and 1000 nM (sheet 'Samples'), CATDS: 5.4743223774465499E-2) of the same compound?
A: 1820 nM

Reference: article PMC11062922 (Nature Chemical Biology, 2023)
